The text below walks through data of PubChem BioAssay.

A short description of assay [1]: inhibitors of TNFa-induced NFkB p65 translocation, primary screen, imaging, HUVEC, MLSMR starter and 10KST1 sets (AID 438;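 active = inhibition above 20% together with a positive visual image hit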;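 note: compound added about 3h40 before a 20 min TNFalpha stimulation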;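 for inhibition: signal is the nuclear over cytoplasmic p65 intensity ratio per well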). As to conditions: HUVEC TNFa-induced p65 nuclear translocation; cell count: measured here: nuclei count (cytotoxicity indicator), at 2.08 µM; inhibition: at 2 µM, stronger effect = higher value, 0% TNFa-plus-vehicle, 100% no-TNFa wells.
Assay [2] can be described thus: inhibitors of mutant huntingtin aggregation, primary screen, imaging, exon1htt(103Q)mCFP cells, high-content imaging (AID 483).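 For nuclei count: percent of the per-plate median nuclei count of sample wells.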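 Note: compound exposure lasted 3 days before fixation.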 As to conditions: exon1htt(103Q)mCFP cell line, aggregate imaging, at 2 µM; inhibition of aggregation: stronger effect = higher value; nuclei count: measured here: cell count, toxicity.
Assay [3] can be described thus: inhibitors of E-selectin induction by TNFa, primary screen, imaging, HUVEC, immunofluorescence, MLSMR starter and 10KST1 sets (AID 487;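 active = visually confirmed hit in the image check and inhibition above 20%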;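 for inhibition: signal is fraction of cell area covered by stained E-selectin grains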;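 for nuclei count: 100% = median nuclei count of all wells on the same plate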). As to conditions: HUVEC TNFalpha-induced E-selectin immunofluorescence imaging, at 2 µM; inhibition: stronger effect = higher value; nuclei count: measured here: cell number, toxicity.
Assay [4] addresses Voltage-gated potassium channel subunit beta-2 (Rattus norvegicus) (UniProt P62483). The assay is described as follows: KvBeta enzyme negative modulators, primary screen, biochemical, NADPH fluorescence (AID 622;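 active = fluorescence slope higher than the sample average by over 3 SD, cut at about -0.22 in these data, passing the limit was not always enough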;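 note: slope of raw intensity against log time taken from 70 to 1610 s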). As to conditions: recombinant KvBeta, 4-cyanobenzaldehyde reduction, at 10 µM, stronger effect = higher value.
The target is the same in assay [5]. The assay is described as follows: KvBeta positive modulators, primary screen, biochemical, NADPH fluorescence (AID 623;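 active = NADPH fluorescence slope more negative than the mean of all samples by about 3 SD, 99.7% confidence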;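 note: fluorescence intensity change per second fitted from 20 to 320 s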). As to conditions: Recombinant KvBeta, NADPH fluorescence decrease slope, 10 min; at 10 µM; stronger effect = lower value.
Assay [6] deals with Alpha-2C adrenergic receptor (Homo sapiens) (UniProt P18825). The assay is described as follows: modulators of alpha2C/GIRK thallium flux, primary screen, cell-based, HEK293 alpha2C/GIRK1/2 (AID 624;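 active = fluorescence slope after compound addition differing from the mean of all screened samples at 99.7% confidence, in either direction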;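 note: slope of fluorescence ratio to pre-addition baseline per second over 15 to 24 s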). To be noted: thallium flux BTC fluorescence, at 10 µM, actives lie on both sides.
Sequence of Alpha-2C adrenergic receptor (Homo sapiens) (P18825 whole entry, looked up): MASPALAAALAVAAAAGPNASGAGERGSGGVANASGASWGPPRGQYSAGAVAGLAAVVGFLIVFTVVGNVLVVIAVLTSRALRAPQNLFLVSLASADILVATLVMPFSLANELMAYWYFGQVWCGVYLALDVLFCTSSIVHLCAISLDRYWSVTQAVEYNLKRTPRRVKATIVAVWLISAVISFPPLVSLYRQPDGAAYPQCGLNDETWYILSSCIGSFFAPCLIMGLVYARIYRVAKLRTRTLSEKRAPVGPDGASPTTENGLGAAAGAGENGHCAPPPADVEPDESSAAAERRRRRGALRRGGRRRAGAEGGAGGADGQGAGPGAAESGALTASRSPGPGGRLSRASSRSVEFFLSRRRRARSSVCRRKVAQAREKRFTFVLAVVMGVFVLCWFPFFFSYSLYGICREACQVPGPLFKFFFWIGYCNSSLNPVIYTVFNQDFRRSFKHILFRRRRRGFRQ
Assay [7] is described as follows: inhibitors of Sendai virus-induced IRF3 signaling, primary screen, TLR/RLR signaling modifier project, cell-based, Sendai virus stimulus, luciferase, 10K MLSCN set (AID 602276;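 active = inhibition at or above 50% at 10 µM; inactive = inhibition below 50%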;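 note: firefly luciferase from ISG56 promoter only with Renilla not read in this screen; 0% = Sendai virus plus DMSO and 100% = medium plus DMSO without virus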). As to conditions: HEK293 RL24 IRF3 luciferase reporter, at 10 µM, stronger effect = higher value.
The nature of assay [8]: inhibitors of poly I:C-induced TLR3 signaling, primary screen, cell-based, poly I:C stimulus, luciferase, 10K MLSCN set (AID 602277;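 active = inhibition of the reporter signal at or above 50%; inactive = inhibition below 50%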). To be noted: HEK293-TLR3 RL24 IRF3 luciferase reporter, at 10 µM, stronger effect = higher value.

Activity calls are given as the source filed them.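 Rule for the calls, unless noted: active = visual image review flags a hit and inhibition of aggregation exceeds 20%; inconclusive = visual hit but inhibition at or below 20%; inactive = no hit on visual image review.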

Sequence of Voltage-gated potassium channel subunit beta-2 (Rattus norvegicus) (P62483 whole entry, looked up): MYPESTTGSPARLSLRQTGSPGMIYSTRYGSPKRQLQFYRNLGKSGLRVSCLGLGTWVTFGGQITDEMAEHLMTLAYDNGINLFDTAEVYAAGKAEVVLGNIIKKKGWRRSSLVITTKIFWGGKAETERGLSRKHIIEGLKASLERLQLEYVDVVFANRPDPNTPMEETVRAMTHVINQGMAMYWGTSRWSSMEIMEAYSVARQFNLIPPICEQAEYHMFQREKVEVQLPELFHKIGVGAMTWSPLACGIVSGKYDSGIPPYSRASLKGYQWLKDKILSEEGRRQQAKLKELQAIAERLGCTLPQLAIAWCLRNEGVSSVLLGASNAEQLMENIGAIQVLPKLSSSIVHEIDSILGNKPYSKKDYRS

For `CCOC(=O)c1ccc(NS(=O)(=O)c2ccc3c(c2)CCCN3C(C)=O)cc1`, the cell count in assay [1] was found to be 684. The inhibition was 0.7% (inactive) in assay [1], -93.7% (inactive) in assay [3], 1.89% (inactive) in assay [7] and 6.65% (inactive) in assay [8]. Besides, the inhibition of aggregation in assay [2] is 9.2% (inactive). In addition, the values for the nuclei count in assay [2] and in assay [3] were 99% and 125%, respectively. The fluorescence slope in assay [4] is -0.543 (inactive). For the same molecule, in assay [5], the NADPH fluorescence slope is 8.9e-06 (inactive). Also, the slope in assay [6] is 0.00506 (inactive).

As for `O=C(Nc1cccnc1)c1ccc2c(c1)C(=O)N(Cc1cccnc1)C2=O`, the cell count in assay [1] worked out at 386. The inhibition in assay [1] is 1.4% (inactive); in assay [3] it was -26.9% (inactive); in assay [7] it was 5.57% (inactive); in assay [8] it was 11.9% (inactive). Further, the inhibition of aggregation in assay [2] was 9% (inactive). Further, the nuclei count amounted to 105% in assay [2] and 99.7% in assay [3]. The fluorescence slope in assay [4] was -0.615 (inactive). In assay [5], the NADPH fluorescence slope is -1.2e-05 (inactive). For the same molecule, in assay [6], the slope was 0.00348 (inactive).

Regarding `CC(=O)c1ccc(OC(=O)c2cccs2)cc1`, in assay [1], the cell count came to 305. For the same molecule, the inhibition in assay [1] was 3.8% (inactive); in assay [3] it was -41.6% (inactive); in assay [7], -3.03% (inactive); in assay [8] it was 22.4% (inactive). Further, the inhibition of aggregation in assay [2] was -6.3% (inactive). Besides, the nuclei count came to 99.1% in assay [2] and 105% in assay [3]. For the same molecule, the fluorescence slope in assay [4] is -0.498 (inactive). In addition, the NADPH fluorescence slope in assay [5] was -1.8e-05 (inactive). Moreover, the slope in assay [6] was 0.00631 (inactive).

Turning to `N#Cc1c(/N=C/c2cccs2)sc2c1CCCCC2`, the cell count in assay [1] was found to be 636. For the same molecule, the inhibition in assay [1] was -14.8% (inactive); in assay [3], -14.2% (inactive); in assay [7], 30.4% (inactive); in assay [8], -5.24% (inactive). In assay [2], the inhibition of aggregation is -34.1% (inactive). The nuclei count in assay [2] and in assay [3] was 127% in each case. Further, in assay [4], the fluorescence slope was -0.598 (inactive). For the same molecule, in assay [5], the NADPH fluorescence slope was -2.1e-05 (inactive). Besides, the slope in assay [6] was 0.0029 (inactive).

With `COc1ccc(-c2c(C(F)(F)F)oc3c(CN4CCN(C)CC4)c(O)ccc3c2=O)cc1`, the cell count in assay [1] came out at 555. Further, the inhibition in assay [1] was 7.7% (inactive); in assay [3], 0.6% (inactive); in assay [7], -6.41% (inactive); in assay [8], 8.59% (inactive). Moreover, the inhibition of aggregation in assay [2] was -14% (inactive). In addition, the nuclei count in assay [2] was 91.6%; in assay [3], 112%. Further, the fluorescence slope in assay [4] is -0.421 (inactive). The NADPH fluorescence slope in assay [5] is 2.5e-05 (inactive). Besides, the slope in assay [6] is 0.00536 (inactive).

As for `COC(=O)Nc1nc2c(C)cccc2s1`, the cell count in assay [1] came out at 299. Further, the inhibition is 0.7% (inactive) in assay [1], -33.7% (inactive) in assay [3], -14.5% (inactive) in assay [7] and -45% (inactive) in assay [8]. The inhibition of aggregation in assay [2] was -2.9% (inactive). Also, the values for the nuclei count in assay [2] and in assay [3] were 95.7% and 101%, respectively. The fluorescence slope in assay [4] is -0.469 (inactive). For the same molecule, the NADPH fluorescence slope in assay [5] was 9.8e-07 (inactive). For the same molecule, the slope in assay [6] is 0.0031 (inactive).

On to `Cc1ccc(-n2c(-c3ccncc3)nnc2-c2cccs2)cc1`, for which the cell count in assay [1] is 456. The inhibition in assay [1] is -3.2% (inactive); in assay [3], -55.2% (inactive); in assay [7] it was 11.8% (inactive); in assay [8] it was 12.5% (inactive). The inhibition of aggregation in assay [2] is -22.5% (inactive). For the same molecule, the nuclei count in assay [2] came to 104%; in assay [3], 119%. Besides, the fluorescence slope in assay [4] was -0.384 (inactive). Besides, the NADPH fluorescence slope in assay [5] was -4.2e-05 (inactive). In assay [6], the slope was 0.0046 (inactive).

On to `COc1ccc(-c2cc(C(F)(F)F)nc(N3CCN(c4ccc(F)cc4)CC3)n2)cc1OC`, for which the cell count in assay [1] is 827. Besides, the inhibition in assay [1] is -10.7% (inactive); in assay [3] it was -107% (inactive); in assay [7] it was -20.5% (inactive); in assay [8] it was -7.7% (inactive). Also, the inhibition of aggregation in assay [2] was -2.4% (inactive). In addition, the nuclei count in assay [2] was found to be 105%; in assay [3], 122%. The fluorescence slope in assay [4] is -0.52 (inactive). Further, the NADPH fluorescence slope in assay [5] was 2.2e-05 (inactive). Further, the slope in assay [6] is 0.00763 (inactive).

Turning to `Cc1c(C(=O)OC2CCC(C)CC2)[nH]c2c1C(=O)CCC2` (stereo not given), the cell count in assay [1] was determined as 625. Besides, the inhibition was -0.8% (inactive) in assay [1], -31.8% (inactive) in assay [3], -106% (inactive) in assay [7] and -256% (inactive) in assay [8]. The inhibition of aggregation in assay [2] was 23.7% (inactive). The values for the nuclei count in assay [2] and in assay [3] were 81.6% and 118%, respectively. Further, in assay [4], the fluorescence slope was -0.56 (inactive). In assay [5], the NADPH fluorescence slope is 1.4e-05 (inactive). The slope in assay [6] was 0.00619 (inactive).

With `Cc1occc1C(=O)N1CCN(Cc2ccccc2)CC1`, the cell count in assay [1] came to 661. The inhibition in assay [1] is -9% (inactive); in assay [3], -40.1% (inactive); in assay [7] it was 7.4% (inactive); in assay [8], 34.1% (inactive). In assay [2], the inhibition of aggregation is 8.8% (inactive). The nuclei count in assay [2] was determined as 75.8%; in assay [3], 104%. Moreover, the fluorescence slope in assay [4] is -0.483 (inactive). Besides, the NADPH fluorescence slope in assay [5] is -3.8e-05 (inactive). Moreover, the slope in assay [6] is 0.00745 (inactive).
